Screening data (PubChem)
Hits are enriched below; roughly 19% of the tested compounds scored in any of these assays.
TDP1 cell CPT: DT40-hTDP1 cell growth loss with CPT | Potency, µM (highest dose often 46.2 µM), for the others: at the highest dose activity change, negative = growth inhibition, usual class: inhibitors | 420,000 compounds, 12% hits | AID 686979 | chicken DT40 Tdp1-/-;hTDP1 cells + 20 nM CPT, ATP luminescence, 48 h; also: potency is read from the fitted curve at half-maximal effect; nearly all actives have a fitted effect of over 55% in size
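Cell growth measured by CellTiter-Glo luminescence after a minimum 48 h, 37 C compound exposure with 20 nM CPT in Tdp1-knockout DT40 cells stably expressing hTDP1, seeded 400/well; qHTS titration format.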
HT1080 IDH1KD tx: kills HT-1080 cells with IDH1 knockdown; 360,000 compounds, 2% hits; Potency, µM (titrated, usually from 46.1 µM), for inactives: top-dose activity, negative = toxicity, hits mostly cytotoxic; HT-1080 IDH1 knockdown viability, ATP luminescence, 48 h; AID 686971;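 also: potency is read from the fitted curve at half-maximal effect; 0% = DMSO wells and -100% = cell-free medium wells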
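% activity derives from luminescence (CellTiter-Glo), normalised to DMSO and no-cell wells. HT-1080-IDH1KD cells, 750/well, had 48 h compound exposure at 37 °C.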
IL1B secr inh: inflammasome signaling inhibition, IL-1 beta readout; THP-1 LPS/ATP IL-1B secretion, AlphaLISA, 16 h; hits give low values; activity change, % at 57.5 µM; 360,000 compounds, 4.7% hits; AID 743279; in the data active = activity change below about -50%; inconclusive = mostly about -30% to -49%
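Secreted IL-1B measured by AlphaLISA bead assay after 16 h compound exposure of THP-1 cells; compounds (final up to 57.5 uM) added 1 h before LPS (250 ng/mL) and ATP (1.25 mM) stimulation; lower signal means less secretion.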
TDP1 cell noCPT: qHTS for Inhibitors of human tyrosyl-DNA phosphodiesterase 1 (TDP1): qHTS in cells in absence of CPT | DT40 Tdp1-/- hTDP1 cells, no CPT, ATP luminescence, 48 h | Potency, µM (highest dose often 46.2 µM), for the others: top-dose activity change, negative = growth inhibition, actives largely listed as inhibitors | 420,000 compounds, 15% hits | AID 686978, 2013; also: potency is read from the fitted curve at half-maximal effect; nearly all actives have a fitted effect of over 55% in size
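No-CPT arm: Tdp1-/-;hTDP1 DT40 cells (400/well) plus compounds, incubated ≥48 hr at 37 °C. Readout CellTiter-Glo luminescence.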
HT1080-NT tox: kills 2HG-producing HT-1080-NT fibrosarcoma cells; 360,000 compounds, 1.6% hits; HT-1080-NT fibrosarcoma viability, CellTiter-Glo ATP luminescence, 48 h; Potency, µM (top dose mostly 46.1 µM), without a hit: top-dose activity, negative = less viability, actives largely listed as cytotoxic;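 also: NT is the 2HG producing partner of a matched IDH1 knockdown line; potency is read from the fitted curve at half-maximal effect; 0% = DMSO-treated cells and -100% = media-only wells without cells; nearly all actives have a fitted effect of over 55% in size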
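HT-1080-NT fibrosarcoma cells (2HG-overproducing), 750 cells/well in RPMI with 5% FBS, dosed after 2 h and incubated 48 h at 37C. CellTiter-Glo luminescence normalized to DMSO and no-cell wells; concentration-response curves fitted and classed.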
* hit, by the source's call; ! = not active in a repeat. Unless noted, calls follow the shape of the dose curve; as a rule, active = well fitted curve in the direction sought with a large enough effect; inconclusive = small, poorly fitted or top-dose-only effect, or another doubt; inactive = no such curve, though single readings can be large; an effect the other way counts as inactive or inconclusive. Unless noted, % is scaled to controls: 0 for no effect and ±100 for the full control effect.

`COc1ccc(C(=O)NCCN2CCOCC2)c(OC)c1OC` gave TDP1 cell CPT 8.2%, HT1080 IDH1KD tx -8.1%, IL1B secr inh -0.2, TDP1 cell noCPT -1.1% and HT1080-NT tox -2.4%.
Screening COc1ccccc1NC(=O)C(=O)NCCC1CCCCN1S(=O)(=O)c1cccs1 (stereo not drawn) returned TDP1 cell CPT 29.1µM*, HT1080 IDH1KD tx -17.4%, IL1B secr inh -16.8, TDP1 cell noCPT 18.4µM* and HT1080-NT tox -21.7%.
Cc1ccc(C(=O)N2CCC3(CC2)NCCc2[nH]cnc23)cc1C was read as TDP1 cell CPT -1.9%, HT1080 IDH1KD tx 12.9%, IL1B secr inh 0.4, TDP1 cell noCPT 1.4% and HT1080-NT tox 8.8%.
`CCC(C)(C)NC(=O)CN(Cc1ccccc1)C(=O)CCC(=O)Nc1nccs1` gave TDP1 cell CPT -15.5%, HT1080 IDH1KD tx -0.8%, IL1B secr inh 23.2, TDP1 cell noCPT -7.7% and HT1080-NT tox 3.1%.
For C=CCC1(CC=C)CCCN1C(=O)C1CCC(=O)N(Cc2ccc(Cl)cc2)C1 (stereo not drawn) the results were TDP1 cell CPT 10.3µM*, HT1080 IDH1KD tx -0.6%, IL1B secr inh 8.1, TDP1 cell noCPT 8.2µM* and HT1080-NT tox inconclusive.
For O=C1CN(C(=O)c2ccccc2)c2ccccc2N1 the results were TDP1 cell CPT -1.5%, HT1080 IDH1KD tx 4.6%, IL1B secr inh -7.0, TDP1 cell noCPT -1.8% and HT1080-NT tox 5.6%.
For Cn1c(CCCOc2ccc(Cl)cc2Cl)nnc1SCC(=O)Nc1cccc(F)c1 the results were TDP1 cell CPT inconclusive, HT1080 IDH1KD tx -23.6%, IL1B secr inh -16.2, TDP1 cell noCPT inconclusive and HT1080-NT tox inconclusive.
Cc1ccccc1C(=O)NNC(=O)C1CCN(C(=O)Nc2ccccc2)CC1 was read as TDP1 cell CPT 2.1%, HT1080 IDH1KD tx -7.8%, IL1B secr inh 12.0, TDP1 cell noCPT -4.4% and HT1080-NT tox -5.5%.
For COc1ccc(-c2noc(CNC(=O)CCN3C(=O)[C@H]4CC=CC[C@H]4C3=O)n2)cc1 the results were TDP1 cell CPT -16.1%, HT1080 IDH1KD tx -3.7%, IL1B secr inh -17.3, TDP1 cell noCPT inconclusive and HT1080-NT tox -0.1%.
Screening CC(=O)c1ccc(N2CCN(c3ncnc4onc(-c5ccc(Cl)cc5)c34)CC2)cc1 returned TDP1 cell CPT 23.1µM* and TDP1 cell noCPT 16.4µM*.
Screening COCCNc1nc(NCc2ccc(C(C)C)cc2)c2sccc2n1 returned TDP1 cell CPT 11.6µM*, HT1080 IDH1KD tx 18.4µM*, IL1B secr inh -15.1, TDP1 cell noCPT 11.6µM* and HT1080-NT tox 13µM*.
CNc1ccccc1C(=O)OCC(=O)c1ccccc1 was read as TDP1 cell CPT -20.0%, HT1080 IDH1KD tx 6.0%, IL1B secr inh 2.4, TDP1 cell noCPT -3.4% and HT1080-NT tox 18.9%.
`CC(CNC(=O)[C@@H](Cc1ccccc1)NC(=O)CC[C@H]1O[C@@H](n2ccc(=O)[nH]c2=O)[C@H](O)[C@@H]1O)c1ccccc1` (stereo partly drawn) gave TDP1 cell CPT 8.3%, HT1080 IDH1KD tx 12.7%, IL1B secr inh -66.2*, TDP1 cell noCPT 36.3% and HT1080-NT tox 22.3%.
For COc1ccc(OC)c2sc(N3CCN(C(=O)c4ccc5ncsc5c4)CC3)nc12 the results were TDP1 cell CPT -0.7%, HT1080 IDH1KD tx -13.2%, IL1B secr inh -19.5, TDP1 cell noCPT -29.7% and HT1080-NT tox -20.0%.
Screening CCOC(=O)c1cc2c(c(-c3cccc(-c4cc5ccccc5o4)c3)n1)[C@@H](CCO)N(S(=O)C(C)(C)C)C2 (stereo partly drawn) returned TDP1 cell CPT -20.0%, HT1080 IDH1KD tx inconclusive, IL1B secr inh -14.7, TDP1 cell noCPT inconclusive and HT1080-NT tox inconclusive.
For COC(=O)c1c(OCc2ccccn2)cc(=O)n2c1CCN(C(=O)c1cc(C(C)C)nn1C)CC2 the results were TDP1 cell CPT -2.5% and TDP1 cell noCPT -25.6%.
`CCOc1cc(NC(=O)c2ccccc2OC)c(OCC)cc1NC(=O)c1ccccc1` gave TDP1 cell CPT inconclusive, HT1080 IDH1KD tx 15.3%, IL1B secr inh inconclusive, TDP1 cell noCPT inconclusive and HT1080-NT tox 9.2%.
COCOc1cccc(CN2CCC2(C)C(=O)Nc2ccc(C)cc2)c1 (stereo not drawn) was read as TDP1 cell CPT inconclusive, HT1080 IDH1KD tx -25.1%, IL1B secr inh -13.9, TDP1 cell noCPT inconclusive and HT1080-NT tox inconclusive.
Cc1cccc(C(=O)Nc2ccc(N3CCN(c4ccc(F)cc4)CC3)c(C(=O)O)c2)c1 was read as TDP1 cell CPT -13.5% and TDP1 cell noCPT -6.4%.
Screening Cc1c(C(=O)Nc2ccc(F)c(Cl)c2)oc2ccc(S(=O)(=O)N(C)C3CCCCC3)cc12 returned TDP1 cell CPT 23.1µM* and TDP1 cell noCPT 14.6µM*.
`C/C(=N\Nc1nc(C)cc(-c2ccccc2)n1)c1ccc(C)o1` gave TDP1 cell CPT inconclusive, HT1080 IDH1KD tx -9.8%, IL1B secr inh -2.4, TDP1 cell noCPT 4.61µM* and HT1080-NT tox -0.1%.
COc1ccc(-c2csc(NC(=O)CSc3ccc(Br)cc3)n2)c(OC)c1 was read as TDP1 cell CPT 18.4µM*, HT1080 IDH1KD tx -4.1%, IL1B secr inh -1.1, TDP1 cell noCPT 16.4µM* and HT1080-NT tox -3.4%.
CC(=O)Nc1nc2cc3c(cc2s1)OCCO3 was read as TDP1 cell CPT inconclusive, HT1080 IDH1KD tx -2.1%, IL1B secr inh inconclusive, TDP1 cell noCPT 23.1µM* and HT1080-NT tox 2.1%.
C1CCC(NC(=NC2C3CC4CC(C3)CC2C4)N2CCOCC2)CC1 (stereo not drawn) was read as TDP1 cell CPT 28.6µM*! and TDP1 cell noCPT 22.7µM*.
`COc1ccc(OC)c(NC(=O)Cc2ccc(NC3=NC4CS(=O)(=O)CC4S3)cc2)c1` (stereo not drawn) gave TDP1 cell CPT 7.6%, HT1080 IDH1KD tx -2.6%, IL1B secr inh -18.8, TDP1 cell noCPT -2.2% and HT1080-NT tox 0.0%.
Screening O=C(C=Cc1ccc2c(c1)OCO2)C=Cc1ccc2c(c1)OCO2 returned TDP1 cell CPT inconclusive, HT1080 IDH1KD tx 10.6%, IL1B secr inh -18.5, TDP1 cell noCPT 23.1µM* and HT1080-NT tox 6.7%.
For COCCN1CCN(C(=O)c2cc(COc3ccc(Cl)cc3OC)on2)CC1 the results were TDP1 cell CPT -27.6%, HT1080 IDH1KD tx -3.4%, IL1B secr inh -7.7, TDP1 cell noCPT -8.9% and HT1080-NT tox 0.2%.
Screening COc1ccccc1OCCNC(=O)C(CCSC)NS(=O)(=O)c1ccccc1F (stereo not drawn) returned TDP1 cell CPT 2.6%, HT1080 IDH1KD tx 5.8%, IL1B secr inh -5.9, TDP1 cell noCPT 6.6% and HT1080-NT tox 0.6%.
`CC1=C(C(=O)OCc2ccccc2)C(c2cccs2)N2C(=O)CCSC2=N1` (stereo not drawn) gave TDP1 cell CPT 0.3%, HT1080 IDH1KD tx -7.0%, IL1B secr inh -56.4*, TDP1 cell noCPT -25.3% and HT1080-NT tox -15.3%.
Screening CCCCCCNC(=O)O[C@H]1Cn2c(=O)n(CCCCCC)c(=O)n2[C@@H]2CN(S(=O)(=O)c3ccc(C)cc3)C[C@]12O returned TDP1 cell CPT inconclusive, HT1080 IDH1KD tx inconclusive, IL1B secr inh inconclusive, TDP1 cell noCPT 20.6µM* and HT1080-NT tox inconclusive.
